The binders below were run against AgAbp1 (assay: SPOT peptide array binding signal intensity (averaged, normalized) (arbitrary units (background-subtracted, floor 0; scale differs between SH3 domains)); higher = stronger binding of the SH3 domain to the peptide).
How it was run: (§1)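 The binding signal is the normalized, background-subtracted spot intensity averaged over replicates; its arbitrary units differ between domains. It was obtained by incubating 10 μg/ml GST-fused SH3 domains from four yeast species overnight at 4°C in TBS-based blocking buffer on cellulose membranes with synthetic 15-mer peptides, cysteines replaced by serines, then detecting with anti-GST antibody, HRP anti-mouse secondary and luminol.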

Binder	SPOT peptide array binding signal intensity
DFTLPPPPPPPGLDE	5
DKSRPPRPPPKPLHL	1130

These binders were tested against AgBbc1 in the same assay as above.
How it was run: as §1

Binder	SPOT peptide array binding signal intensity
DFTLPPPPPPPGLDE	≤ 0
DKSRPPRPPPKPLHL	193

What follows are binders tested against AgBem1-D1 in the same assay as above.
How it was run: as §1

Binder	SPOT peptide array binding signal intensity
DFTLPPPPPPPGLDE	≤ 0
DKSRPPRPPPKPLHL	≤ 0

What follows are binders tested against AgBzz1-D1 in the same assay as above.
How it was run: as §1

Binder	SPOT peptide array binding signal intensity
DFTLPPPPPPPGLDE	≤ 0
DKSRPPRPPPKPLHL	256

What follows are binders tested against AgBzz1-D2 in the same assay as above.
How it was run: as §1

Binder	SPOT peptide array binding signal intensity
DFTLPPPPPPPGLDE	≤ 0
DKSRPPRPPPKPLHL	134

These binders were tested against AgCyk3 in the same assay as above.
How it was run: as §1

Binder	SPOT peptide array binding signal intensity
DFTLPPPPPPPGLDE	≤ 0
DKSRPPRPPPKPLHL	≤ 0

What follows are binders tested against AgFus1 in the same assay as above.
How it was run: as §1

Binder	SPOT peptide array binding signal intensity
DFTLPPPPPPPGLDE	≤ 0
DKSRPPRPPPKPLHL	0.5

What follows are binders tested against AgHof1 in the same assay as above.
How it was run: as §1

Binder	SPOT peptide array binding signal intensity
DFTLPPPPPPPGLDE	57.5
DKSRPPRPPPKPLHL	14.2

What follows are binders tested against AgHse1 in the same assay as above.
How it was run: as §1

Binder	SPOT peptide array binding signal intensity
DFTLPPPPPPPGLDE	≤ 0
DKSRPPRPPPKPLHL	≤ 0

The binders below were run against AgLsb1 in the same assay as above.
How it was run: as §1

Binder	SPOT peptide array binding signal intensity
DFTLPPPPPPPGLDE	2
DKSRPPRPPPKPLHL	1.5

These binders were tested against AgLsb4 in the same assay as above.
How it was run: as §1

Binder	SPOT peptide array binding signal intensity
DFTLPPPPPPPGLDE	≤ 0
DKSRPPRPPPKPLHL	15

What follows are binders tested against AgMyo5 in the same assay as above.
How it was run: as §1

Binder	SPOT peptide array binding signal intensity
DFTLPPPPPPPGLDE	1550
DKSRPPRPPPKPLHL	62.2

Each binder was assayed against AgNbp2 in the same assay as above.
How it was run: as §1

Binder	SPOT peptide array binding signal intensity
DFTLPPPPPPPGLDE	32.5
DKSRPPRPPPKPLHL	62.5

What follows are binders tested against AgRvs167 in the same assay as above.
How it was run: as §1

Binder	SPOT peptide array binding signal intensity
DFTLPPPPPPPGLDE	1.67
DKSRPPRPPPKPLHL	1.33

Each binder was assayed against AgSho1 in the same assay as above.
How it was run: as §1

Binder	SPOT peptide array binding signal intensity
DFTLPPPPPPPGLDE	2
DKSRPPRPPPKPLHL	250

Each binder was assayed against AgSla1-D1-D2 in the same assay as above.
How it was run: as §1

Binder	SPOT peptide array binding signal intensity
DFTLPPPPPPPGLDE	1
DKSRPPRPPPKPLHL	≤ 0

Each binder was assayed against AgSla1-D3 in the same assay as above.
How it was run: as §1

Binder	SPOT peptide array binding signal intensity
DFTLPPPPPPPGLDE	0.5
DKSRPPRPPPKPLHL	9

These binders were tested against CaAbp1-D1 in the same assay as above.
How it was run: as §1

Binder	SPOT peptide array binding signal intensity
DFTLPPPPPPPGLDE	≤ 0
DKSRPPRPPPKPLHL	782

Each binder was assayed against CaAbp1-D2 in the same assay as above.
How it was run: as §1

Binder	SPOT peptide array binding signal intensity
DFTLPPPPPPPGLDE	≤ 0
DKSRPPRPPPKPLHL	1940

What follows are binders tested against CaBbc1 in the same assay as above.
How it was run: as §1

Binder	SPOT peptide array binding signal intensity
DFTLPPPPPPPGLDE	≤ 0
DKSRPPRPPPKPLHL	334

The binders below were run against CaBem1-D1 in the same assay as above.
How it was run: as §1

Binder	SPOT peptide array binding signal intensity
DFTLPPPPPPPGLDE	0.5
DKSRPPRPPPKPLHL	120

These binders were tested against CaBzz1-D1 in the same assay as above.
How it was run: as §1

Binder	SPOT peptide array binding signal intensity
DFTLPPPPPPPGLDE	136
DKSRPPRPPPKPLHL	2800

Each binder was assayed against CaBzz1-D2 in the same assay as above.
How it was run: as §1

Binder	SPOT peptide array binding signal intensity
DFTLPPPPPPPGLDE	5.5
DKSRPPRPPPKPLHL	578

Each binder was assayed against CaCyk3 in the same assay as above.
How it was run: as §1

Binder	SPOT peptide array binding signal intensity
DFTLPPPPPPPGLDE	≤ 0
DKSRPPRPPPKPLHL	34.5

These binders were tested against CaFus1 in the same assay as above.
How it was run: as §1

Binder	SPOT peptide array binding signal intensity
DFTLPPPPPPPGLDE	≤ 0
DKSRPPRPPPKPLHL	≤ 0

These binders were tested against CaHof1 in the same assay as above.
How it was run: as §1

Binder	SPOT peptide array binding signal intensity
DFTLPPPPPPPGLDE	≤ 0
DKSRPPRPPPKPLHL	0.5

Each binder was assayed against CaHse1 in the same assay as above.
How it was run: as §1

Binder	SPOT peptide array binding signal intensity
DFTLPPPPPPPGLDE	≤ 0
DKSRPPRPPPKPLHL	63.2

Each binder was assayed against CaLsb1 in the same assay as above.
How it was run: as §1

Binder	SPOT peptide array binding signal intensity
DFTLPPPPPPPGLDE	0.5
DKSRPPRPPPKPLHL	≤ 0

These binders were tested against CaLsb4 in the same assay as above.
How it was run: as §1

Binder	SPOT peptide array binding signal intensity
DFTLPPPPPPPGLDE	≤ 0
DKSRPPRPPPKPLHL	471

The binders below were run against CaMyo5 in the same assay as above.
How it was run: as §1

Binder	SPOT peptide array binding signal intensity
DFTLPPPPPPPGLDE	8
DKSRPPRPPPKPLHL	0.5

The binders below were run against CaNbp2 in the same assay as above.
How it was run: as §1

Binder	SPOT peptide array binding signal intensity
DKSRPPRPPPKPLHL	56

These binders were tested against CaRvs167 in the same assay as above.
How it was run: as §1

Binder	SPOT peptide array binding signal intensity
DKSRPPRPPPKPLHL	5.33

What follows are binders tested against CaRvs167-3 in the same assay as above.
How it was run: as §1

Binder	SPOT peptide array binding signal intensity
DKSRPPRPPPKPLHL	2

What follows are binders tested against CaSho1 in the same assay as above.
How it was run: as §1

Binder	SPOT peptide array binding signal intensity
DKSRPPRPPPKPLHL	5.5

These binders were tested against CaSla1-D1-D2 in the same assay as above.
How it was run: as §1

Binder	SPOT peptide array binding signal intensity
DKSRPPRPPPKPLHL	458

The binders below were run against CaSla1-D3 in the same assay as above.
How it was run: as §1

Binder	SPOT peptide array binding signal intensity
DKSRPPRPPPKPLHL	14.2

These binders were tested against ScAbp1 in the same assay as above.
How it was run: as §1

Binder	SPOT peptide array binding signal intensity
DKSRPPRPPPKPLHL	516

The binders below were run against ScBbc1 in the same assay as above.
How it was run: as §1

Binder	SPOT peptide array binding signal intensity
DKSRPPRPPPKPLHL	14.5

These binders were tested against ScBem1-D1 in the same assay as above.
How it was run: as §1

Binder	SPOT peptide array binding signal intensity
DKSRPPRPPPKPLHL	≤ 0

What follows are binders tested against ScBzz1-D1 in the same assay as above.
How it was run: as §1

Binder	SPOT peptide array binding signal intensity
DKSRPPRPPPKPLHL	118

What follows are binders tested against ScBzz1-D2 in the same assay as above.
How it was run: as §1

Binder	SPOT peptide array binding signal intensity
DKSRPPRPPPKPLHL	3

These binders were tested against ScCyk3 in the same assay as above.
How it was run: as §1

Binder	SPOT peptide array binding signal intensity
DKSRPPRPPPKPLHL	≤ 0

The binders below were run against ScFus1 in the same assay as above.
How it was run: as §1

Binder	SPOT peptide array binding signal intensity
DKSRPPRPPPKPLHL	≤ 0

Each binder was assayed against ScHof1 in the same assay as above.
How it was run: as §1

Binder	SPOT peptide array binding signal intensity
DKSRPPRPPPKPLHL	0.5

These binders were tested against ScHse1 in the same assay as above.
How it was run: as §1

Binder	SPOT peptide array binding signal intensity
DKSRPPRPPPKPLHL	≤ 0

Each binder was assayed against ScLsb1 in the same assay as above.
How it was run: as §1

Binder	SPOT peptide array binding signal intensity
DKSRPPRPPPKPLHL	210

What follows are binders tested against ScLsb2 in the same assay as above.
How it was run: as §1

Binder	SPOT peptide array binding signal intensity
DKSRPPRPPPKPLHL	≤ 0

Each binder was assayed against ScLsb3 in the same assay as above.
How it was run: as §1

Binder	SPOT peptide array binding signal intensity
DKSRPPRPPPKPLHL	1660

The binders below were run against ScLsb4 in the same assay as above.
How it was run: as §1

Binder	SPOT peptide array binding signal intensity
DKSRPPRPPPKPLHL	11

The binders below were run against ScMyo3 in the same assay as above.
How it was run: as §1

Binder	SPOT peptide array binding signal intensity
DKSRPPRPPPKPLHL	170

What follows are binders tested against ScMyo5 in the same assay as above.
How it was run: as §1

Binder	SPOT peptide array binding signal intensity
DKSRPPRPPPKPLHL	306

The binders below were run against ScNbp2 in the same assay as above.
How it was run: as §1

Binder	SPOT peptide array binding signal intensity
DKSRPPRPPPKPLHL	244

These binders were tested against ScPex13 in the same assay as above.
How it was run: as §1

Binder	SPOT peptide array binding signal intensity
DKSRPPRPPPKPLHL	669

The binders below were run against ScRvs167 in the same assay as above.
How it was run: as §1

Binder	SPOT peptide array binding signal intensity
DKSRPPRPPPKPLHL	47.7

Each binder was assayed against ScSho1 in the same assay as above.
How it was run: as §1

Binder	SPOT peptide array binding signal intensity
DKSRPPRPPPKPLHL	379

These binders were tested against ScSla1-D1-D2 in the same assay as above.
How it was run: as §1

Binder	SPOT peptide array binding signal intensity
DKSRPPRPPPKPLHL	83

What follows are binders tested against ScSla1-D3 in the same assay as above.
How it was run: as §1

Binder	SPOT peptide array binding signal intensity
DKSRPPRPPPKPLHL	≤ 0

Each binder was assayed against SpAbp1-D1 in the same assay as above.
How it was run: as §1

Binder	SPOT peptide array binding signal intensity
DKSRPPRPPPKPLHL	1120

Each binder was assayed against SpBbc1 in the same assay as above.
How it was run: as §1

Binder	SPOT peptide array binding signal intensity
DKSRPPRPPPKPLHL	≤ 0

What follows are binders tested against SpBzz1-D1 in the same assay as above.
How it was run: as §1

Binder	SPOT peptide array binding signal intensity
DKSRPPRPPPKPLHL	684

These binders were tested against SpBzz1-D2 in the same assay as above.
How it was run: as §1

Binder	SPOT peptide array binding signal intensity
DKSRPPRPPPKPLHL	1.5

The binders below were run against SpCyk3 in the same assay as above.
How it was run: as §1

Binder	SPOT peptide array binding signal intensity
DKSRPPRPPPKPLHL	1

The binders below were run against SpHof1 in the same assay as above.
How it was run: as §1

Binder	SPOT peptide array binding signal intensity
DKSRPPRPPPKPLHL	≤ 0

These binders were tested against SpHof1-2 in the same assay as above.
How it was run: as §1

Binder	SPOT peptide array binding signal intensity
DKSRPPRPPPKPLHL	≤ 0

Each binder was assayed against SpHof1-3 in the same assay as above.
How it was run: as §1

Binder	SPOT peptide array binding signal intensity
DKSRPPRPPPKPLHL	90.8

Each binder was assayed against SpHse1 in the same assay as above.
How it was run: as §1

Binder	SPOT peptide array binding signal intensity
DKSRPPRPPPKPLHL	16.8

The binders below were run against SpLsb1 in the same assay as above.
How it was run: as §1

Binder	SPOT peptide array binding signal intensity
DKSRPPRPPPKPLHL	362

The binders below were run against SpLsb4 in the same assay as above.
How it was run: as §1

Binder	SPOT peptide array binding signal intensity
DKSRPPRPPPKPLHL	746

Each binder was assayed against SpMyo1 in the same assay as above.
How it was run: as §1

Binder	SPOT peptide array binding signal intensity
DKSRPPRPPPKPLHL	466

What follows are binders tested against SpNbp2 in the same assay as above.
How it was run: as §1

Binder	SPOT peptide array binding signal intensity
DKSRPPRPPPKPLHL	≤ 0

The binders below were run against SpPex13 in the same assay as above.
How it was run: as §1

Binder	SPOT peptide array binding signal intensity
DKSRPPRPPPKPLHL	≤ 0

These binders were tested against SpRvs167 in the same assay as above.
How it was run: as §1

Binder	SPOT peptide array binding signal intensity
DKSRPPRPPPKPLHL	276

The binders below were run against SpSla1-D1-D2 in the same assay as above.
How it was run: as §1

Binder	SPOT peptide array binding signal intensity
DKSRPPRPPPKPLHL	≤ 0

What follows are binders tested against SpSla1-D3 in the same assay as above.
How it was run: as §1

Binder	SPOT peptide array binding signal intensity
DKSRPPRPPPKPLHL	≤ 0
